Laboratory results reported in PubChem BioAssay AID1963576 (National Center for Advancing Translational Sciences (NCATS), 2024).
The whole screen tested about 46,000 compounds, of which about 60 (0.1%) were called active. Not shown: some 3% with an inconclusive outcome. The call rests on the fitted dose curve; in most records, active means well fitted inhibition curve with a large enough effect; inconclusive means small, poorly fitted or top-dose-only effect; inactive means no such curve, though single readings can be large or run the other way. Shown is part of a subset that was picked to be rich in actives. A call without a number means that no potency is given here.

test: Primary qHTS assay for Inhibitors of ovarian cancer metastasis using an organotypic tumor microenvironment (TME) model.; further: nearly all actives have a fitted effect of over 65% in size;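 on potency: count of GFP cancer cells still attached after washing and fixation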; details: SKOV3ip1-GFP adhesion/invasion on 3D omental model, fluorescence; series mostly up to 45.8 µM
Description: PI: Ernst Lengyel MD., Ph.D. Department of Obstetrics and Gynecology, Section of Gynecologic Oncology University of Chicago Medicine, Chicago, Illinois. The tumor microenvironment (TME) is a key determinant of metastatic efficiency. We performed a quantitative high-throughput screen (qHTS) of diverse medicinal chemistry tractable scaffolds (44,420 compounds) and pharmacologically active small molecules (386 compounds) using a layered organotypic, robust assay representing the ovarian cancer metastatic TME. This 3D model contains primary human mesothelial cells, fibroblasts, and extracellular matrix, to which fluorescently labeled ovarian cancer cells are added. Initially, 100 compounds inhibiting ovarian cancer adhesion/invasion to the 3D model in a dose-dependent manner were identified. Of those, eight compounds were confirmed active in five high-grade serous ovarian cancer cell lines and were further validated in secondary in vitro and in vivo biological assays. […] Specifically, NCGC00117362 and PP-121 inhibited ovarian cancer adhesion, invasion, and proliferation, whereas milciclib inhibited ovarian cancer invasion and proliferation. […] To evaluate the clinical potential of NCGC00117362, structure - activity relationship studies were performed. […] The three compounds identified have promise as therapeutics for prevention and treatment of ovarian cancer metastasis.
PROTOCOL TABLE (as described by Inglese J, Shamu CE and Guy RK. 2007) SEQUENCE No. (e.g., 1, 2, 3, etc.); […] (e.g., Cells, Incubation, Reagent, etc.); VALUE; DESCRIPTION. 1; Cells; 4 uL; primary human omental fibroblast, black, clear bottom, low base, 1536-well Aurora assay plate. 2; Incubation; 48 hr; 37C. 3; Cells; 3 uL; 1,200 SKOV3ip1-GFP cells. 4; Compounds; 23nL; acoustic dispenser. 5; Incubation; 2 hr; room temperature. 6; Incubation; 16 hr; 37C. 7; Wash; 5 uL; 1x PBS. 8; Fixing; 5 uL; 4% paraformaldehyde (PFA). 9; Incubation; 15 min; room temperature 10; Wash, 5 uL; 1x PBS. 11; Detection; Fluorescence, excitation filter 488 nm, emission filter 509 nm. NOTES (numbers refer to Sequence numbers above) 1. For the 1,536-well format, 40 primary human omental fibroblasts and 400 mesothelial cells were seeded with 0.02 µg fibronectin and 0.02 µg collagen type I in 4 µL of growth media (2.3 mm2; Supplementary Fig. S1A). 2. Assay plates were incubated for 48 hours at 37 C. 3. After incubation, 1,200 SKOV3ip1-GFP were seeded in 3 µL of serum-free media (growth media minus FBS) on top of primary human omental cells. 4. Compounds or controls were added to each well immediately after the addition of the cancer cells. Compounds were screened in four doses (0.36-46 µmol/L), and the plates contained the positive control (Tomatine) in eight doses (0.035-75 µmol/L) and DMSO (equal volume controls) 5 - 6. The plates were incubated at room temperature for 2 hours and then at 37 degrees C for 16 hours. 7 - 10. Following incubation, the media were aspirated and each well washed with PBS (5 µL) and then fixed with 4% paraformaldehyde (PFA; 5 µL). After 15 minutes, the PFA solution was aspirated, PBS (5 µL) was added. 11. The number of GFP-labeled cells analyzed using a fluorescent cytometer TTP LabTech Acumen eX3 using 488 nm excitation filter and 509 nm emission filter. Data was normalized to the DMSO treated for negative and Tomatine treated wells for positive control. REFERENCES: Inglese J, Shamu CE and Guy RK, Reporting data from high throughput screening of small molecule libraries, Nature Chemical Biology, 2007, 3(8): 438-441. doi.org/10.1038/nchembio0807-438. Yasgar A, Shinn P, Jadhav A, Auld DS, Michael S, Zheng W, Austin CP, Inglese J and Simeonov A, Compound Management for Quantitative High-Throughput Screening. J. Assoc. Lab. Auto., 2008, 13: 79-89. doi: 10.1016/j.jala.2007.12.004.
Potency means the concentration at half of the fitted maximal effect.

Row | Structure (SMILES) | Potency
1 | CCN1CCN(c2ncnc3c2cnn3-c2ccc(C)c(C)c2)CC1 | inactive
2 | CCc1nc2nc(C)cc(Nc3ccc(F)c(Cl)c3)n2n1 | inactive
3 | Cn1c(=O)c2c(n3c4ccccc4nc13)NC(=O)CC2c1cccc(Cl)c1 (stereo not given) | inactive
4 | COc1cc(C=CC(=O)O)ccc1O | inactive
5 | CCN(CC)CCCCNc1ncc2c(n1)N(C)C(=O)N(c1c(Cl)c(OC)cc(OC)c1Cl)C2 | inactive
6 | CCC(C(=O)Nc1cc(OC)ccc1OC)n1c(=O)c(C(F)(F)F)nc2ccccc21 (stereo not given) | inactive
7 | Cc1ccc2nc(N3CCN(c4cccc(Cl)c4)CC3)c3nnnn3c2c1 | inactive
8 | CCOC(=O)N1CCc2c(sc3c2C(=O)NC(c2ccccc2F)N3)C1 (stereo not given) | inactive
9 | Cc1ccc(NC(=O)CCCn2c(=O)c3cccn3c3ccccc32)cc1Cl | inactive
10 | COc1ccccc1CNC(=O)C(=O)NCC(c1ccco1)S(=O)(=O)c1ccc(F)cc1 (stereo not given) | inactive
11 | CC=CCC=CCCC(=O)[C@H]1O[C@@H]1C(N)=O | inactive
12 | Cc1ccccc1CNC(=O)c1ccc(NC(=O)N2CCCCc3ccccc32)cc1 | inactive
13 | Cc1cccc(NC(=O)c2nnn(CC(=O)Nc3ccc(C(C)C)cc3)c2N)c1C | inactive
14 | O=C(Cn1nc(C(F)(F)F)c2c1CCCC2)Nc1ccc(Cl)cc1 | inactive
15 | C[C@]12CCC3=C4CCC(=O)C=C4CC[C@@H]3[C@H]1CC[C@@]2(O)CC#N | inactive
16 | CCOc1ccc(-c2nonc2NC(=O)c2oc3ccc(C)cc3c2C)cc1OCC | inactive
17 | COc1ccc(NC(=O)c2cnc(Nc3ccc(C)c(Cl)c3)c3ccccc23)cc1OC | inactive
18 | COc1ccccc1-c1nnc(SCC(N)=O)o1 | inactive
19 | CN1CCN(C2(CNC(=O)COc3ccc(C(C)(C)C)cc3)CCCCC2)CC1 | inactive
20 | COc1ccc(CCNC(=O)CCCCn2c(=O)c3ccccc3n(Cc3ccccc3C)c2=O)cc1OC | inactive
21 | Cc1nn(-c2ccc(N3CCCCC3)nn2)c(C)c1CCC(=O)NCc1ccc(F)cc1 | inactive
22 | CC(C(C)N1CC(=O)NC(=O)C1)N1CC(=O)NC(=O)C1 (stereo not given) | inactive
23 | Cc1ccc(-c2nn3c(=O)cc(CN4CCN(C(=O)Nc5cccc(C(F)(F)F)c5)CC4)nc3s2)cc1 | inactive

Row | Structure (SMILES) | Potency
24 | COc1ccccc1CNC(=O)CS(=O)(=O)c1cccc2nsnc12 | inactive
25 | CNc1ccc(-c2nc(-c3ccco3)no2)cc1[N+](=O)[O-] | inactive
26 | O=C(Nc1ccc(-c2nc3cc(NC(=O)c4ccccc4Cl)ccc3o2)cc1)c1ccccc1Cl | inactive
27 | CCC(=O)N1CCc2cc(Br)cc(S(=O)(=O)Nc3ccc(C)cc3C)c21 | inactive
28 | COc1cc(Nc2nc(-c3ccc(OC)c(OC)c3)nc3ccccc23)cc(OC)c1 | 10 µM (active)
29 | Cc1ccc(NC(=O)c2nc(S(=O)(=O)Cc3cccc(C)c3)ncc2Cl)cc1 | 3.16 µM (active)
30 | COc1ccc(-c2[nH]c3c(c2-c2c(-n4cccc4)n(C)c(=O)n(C)c2=O)c(=O)n(C)c(=O)n3C)cc1 | inactive
31 | Cc1c(NC(=O)c2cc(=O)c3ccccc3o2)c(=O)n(-c2ccccc2)n1C | inactive
32 | CON=C(C(=O)N[C@@H]1C(=O)N2C(C(=O)OCOC(=O)C(C)(C)C)=C(C=Cc3scnc3C)CS[C@H]12)c1csc(N)n1 | inactive
33 | Cn1c(SCC(=O)N2CCCc3ccccc32)ncc(C(=O)Nc2ccc(F)cc2)c1=O | inactive
34 | CC1=C(c2ccc(F)cc2)S(=O)(=O)N=C1N1CCC(C(=O)NCCc2ccccc2C)CC1 | inactive
35 | Cc1ccc(OC(=O)CSc2nnc(-c3cccs3)o2)cc1 | inactive
36 | O=C(Cn1nc(Cc2cccnc2)c2ccccc2c1=O)N1CCN(c2ccccc2F)CC1 | inactive
37 | Cc1nn(Cc2ccc(F)cc2)c(C)c1NC(=O)c1cc(CC(C)C)on1 | inactive
38 | CCOc1cc(C2C(C(=O)OC)=C(C)NC3=C2C(=O)c2ccccc23)ccc1O (stereo not given) | inactive
39 | COc1ccc(-c2cn3c(n2)sc2cc(C(=O)Nc4ccc(F)cc4)ccc23)cc1 | inactive
40 | CC(=O)OC[C@@H]1O[C@@H](n2ccc(=O)[nH]c2=O)[C@H](OC(C)=O)[C@H]1OC(C)=O | inactive
41 | CC(NC(=O)c1cc2c(=O)n3ccccc3nc2n(C(C)C)c1=N)c1ccccc1 (stereo not given) | inactive
42 | CCOC(=O)N1CCN([N+]([O-])=NOc2ccc([N+](=O)[O-])cc2[N+](=O)[O-])CC1 | inactive
43 | COc1ccc2c(C)c(CCC(=O)NCc3ccc(OC)c(OC)c3)c(=O)oc2c1 | inactive
44 | COc1cc(C(=O)N2CCC(c3ccncc3)CC2)cc(OC)c1OC | inactive
45 | CCc1ccc(S(=O)(=O)c2nnn3c2nc(NCc2ccccc2OC)c2cc(Cl)ccc23)cc1 | inactive
46 | CCCCOc1ccc(CNC(=O)c2ccc3c(c2)N(C)C(=O)C2CCCCN32)cc1 (stereo not given) | inactive

Row | Structure (SMILES) | Potency
47 | Cc1ccc(CNC(=O)CCc2c(C)nn(-c3ccc(N4CCCC4)nn3)c2C)cc1 | inactive
48 | CCc1ccc(C=C2SC(=S)NC2=O)cc1 | inactive
49 | Cn1c(C(=O)Nc2cccc(C(F)(F)F)c2)cc2c(=O)n3ccccc3nc21 | inactive
50 | COCCCNC(=O)CN1C(=O)CSc2ccc(S(=O)(=O)N3CCOCC3)cc21 | inactive
51 | COc1ccc(C2(Nc3cccc(F)c3)C(=O)c3ccccc3C2=O)cc1 | inactive
52 | COc1ccc(C(=O)Nc2ccc3nc(N4CCCCC4)cc(C)c3c2)cc1OC | inactive
53 | O=c1c(NCc2cccs2)nccn1-c1ccccc1 | inactive
54 | Cc1ccc(-n2c(SCC(=O)Nc3cccc(F)c3)nc3c(oc4ccccc43)c2=O)cc1C | inactive
55 | CC1CCCCN1CC(=O)N1CCCc2c1c(=O)oc1ccc(OCc3ccccc3)cc21 (stereo not given) | inactive
56 | CO[C@H]1O[C@@H]2O[C@@]3(C)CC[C@@H]4[C@@H](C)CC[C@@H]([C@H]1C)[C@@]24OO3 | inactive
57 | O=S(=O)(NCCS(=O)(=O)N1CCN(c2ccccc2)CC1)c1ccc(Cl)cc1 | inactive
58 | COc1ccc(-c2cc(C(F)(F)F)n3nc(-c4ccccc4)cc3n2)cc1OC | inactive
59 | Cc1ccc(C(=O)Nc2ccccc2F)cc1S(=O)(=O)N1CCOCC1 | inactive
60 | CCCS(=O)(=O)c1ncc(Cl)c(C(=O)Nc2scc(-c3ccccc3)c2C(=O)OCC)n1 | inactive
61 | CCc1ccccc1N1CC(c2nc3ccccc3n2CCCCOc2ccccc2)CC1=O (stereo not given) | inactive
62 | COc1ccc(CNC(=O)CSc2nc3ccccc3nc2Cc2ccccc2)cc1 | inactive
63 | CCOC(=O)CN1C(C(=O)c2ccccc2)=C(OC(=O)C(C)(C)C)c2ccccc2S1(=O)=O | inactive
64 | Cc1ccc2c(c1)N(C(=O)Nc1ccc(Br)cc1F)CCO2 | inactive
65 | CC(C)c1ccc(Cn2c(COc3ccccc3)nc3ccccc32)cc1 | inactive
66 | CCCCNC(=O)C1CCCN(c2nnc(C)c3c(C)n(-c4ccc(Cl)cc4)nc23)C1 (stereo not given) | inactive
67 | CSc1ccc(CCNC(=O)c2cnn(-c3ccccc3)c2-n2cccc2)cc1 | inactive
68 | CCOc1ccc(NC(=O)CCc2c(C)nn(-c3ccc(N4CCCC4)nn3)c2C)cc1 | inactive
69 | CC(C)(C)C1CCc2c(sc(NC(=O)c3ccccc3F)c2C(=O)N2CCCCC2)C1 (stereo not given) | inactive

Row | Structure (SMILES) | Potency
70 | CCCCN(C)S(=O)(=O)c1ccc(C(=O)Nc2sc3c(c2C(N)=O)CC(C)(C)NC3(C)C)cc1 | inactive
71 | CCOc1ccc(NC(=O)c2c(NC(=O)Cc3ccccc3)sc3c2CCCCC3)cc1 | inactive
72 | Cc1ccc(-n2ncc3c(NCCCn4ccnc4)ncnc32)cc1Cl | inactive
73 | CO[C@H]1C[C@@H]2CC[C@@H](C)[C@@](O)(O2)C(=O)C(=O)N2CCCC[C@@H]2C(=O)O[C@H]([C@@H](C)C[C@@H]2CC[C@H](O)[C@H](OC)C2)CC(=O)[C@H](C)C=C(C)[C@@H](O)[C@@H](OC)C(=O)[C@H](C)C[C@H](C)C=CC=CC=C1C | inactive
74 | COc1ccc(-c2cn3c(C)c(C(=O)Nc4cc(C)cc(C)c4)sc3n2)cc1 | 8.91 µM (active)
75 | Cc1cccc(OCCCC(=O)Nc2sc3c(c2C(N)=O)CCC(C)C3)c1 (stereo not given) | inactive
76 | CCCCOc1ccc(NC(=O)c2cc3c(n(-c4ccc(Cl)cc4)c2=O)CCCC3=O)cc1 | inactive
77 | COc1ccc(-c2cc(C(=O)Nc3sc4c(c3C(N)=O)CCCC4)no2)cc1 | inactive
78 | CCc1ccccc1NC(=O)CCOc1ccccc1 | inactive
79 | COc1cc(OC)cc(C(=O)Nc2cc3nn(-c4ccccc4)nc3cc2Cl)c1 | inactive
80 | O=C(CCCn1c(=O)c2cccn2c2cccnc21)NCc1ccc(F)cc1 | inactive
81 | Cc1ccc(/C=C(\C#N)C(=O)Nc2cc(C)ccc2C)cc1 | inactive
82 | Cc1nc2c(-c3ccccc3)c(C)nn2c(C)c1CCC(=O)NCCc1ccccc1 | inactive
83 | CCSc1ncc(Cl)c(C(=O)Nc2cc(C)ccc2C)n1 | inactive
84 | CCc1ccc(NC(=O)CSc2nc3c([nH]c4ccccc43)c(=O)n2-c2cccc(OC)c2)cc1 | inactive
85 | Cc1ccc2c(=O)c(C(=O)c3ccc(F)cc3)cn(CC(=O)NC3CCCCC3)c2n1 | inactive
86 | Cc1cccc(NC(=O)C2CCN(S(=O)(=O)c3c(C)noc3/C=C/c3ccco3)CC2)c1 | inactive
87 | CC=CC[C@@H](C)C(=O)[C@H]1C(=O)N[C@@H](C(C)C)C(=O)N(C)CC(=O)N(C)[C@@H](CC(C)C)C(=O)N[C@@H](C(C)C)C(=O)N(C)[C@@H](CC(C)C)C(=O)N[C@@H](C)C(=O)N[C@H](C)C(=O)N(C)[C@@H](CC(C)C)C(=O)N(C)[C@@H](CC(C)C)C(=O)N(C)[C@@H](C(C)C)C(=O)N1C | inactive
88 | COc1cccc(CNC(=O)CN2C(=O)CCc3cc(S(=O)(=O)N4CCOCC4)ccc32)c1 | inactive
89 | CCOC(=O)c1nc(Nc2ccc(C(=O)OC)cc2)c2ccccc2n1 | inactive
90 | COc1ccc(CCNC(=O)c2cnc3sc(N4CCCCCC4)nn3c2=O)cc1OC | inactive
